In PubChem BioAssay:
Potency and affinity values are given separately. Results filed as inconclusive are left out. The source made the active and inactive calls. Unless noted, no rule for the calls is given here.

How the values were obtained:
[1] = RMG-1 ovarian cancer cell viability loss – cherry-pick, dose response (AID 687029;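 active = signal drop whose fitted half-maximal concentration is at most twice the top valid dose, in every test run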;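 also: cells exposed to compound for 96 hours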)
[2] = IOSE-T80 viability loss, PAX8-independent line – cell-based, cherry-pick, selectivity assay for PAX8 inhibitor project, dose response (AID 687032;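 active = fitted half-maximal concentration for viability loss no higher than twice the top valid dose, in every repeat run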;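 also: cells exposed to compound for 96 h before reading; 0% = neutral control wells and -100% = 2 µM mitoxantrone kill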)
[3] = CMV-driven luciferase expression suppression in HEK293 – cell-based, luminescence, dry powder, counter-screen for Pax8 inhibitor project, dose response (AID 743020;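 active = signal-lowering compounds whose fitted half-maximal concentration is at or below twice the top tested dose in every run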;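 also: HEK293 cells stably expressing the CMV luciferase reporter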)
[4] = general cell-killing toxicity readout – plate reader, dry powder samples, cytotoxicity control for PAX8 inhibitor project, dose response (AID 743021)
[5] = toxicity toward immortalized ovarian surface epithelium – cell-based, plate reader, dry powder samples, cytotoxicity control for PAX8 inhibitor project, dose response (AID 743045);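 also: 0% = neutral control median and -100% = positive control median; more negative values mean more cell killing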
[6] = A2780 cell killing – plate reader, dry powder samples, cytotoxicity control, dose response (AID 743046);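 also: 0% = neutral control wells and -100% = cytotoxic reference compound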
[7] = OVCAR8 cell viability loss – plate reader, dry powder samples, PAX8 project, dose response (AID 743197)

Measured: activity change, negative = cytotoxicity

C[C@@H]1CCCCO[C@H](CN(C)Cc2ccc(C(F)(F)F)cc2)[C@H](C)CN([C@@H](C)CO)C(=O)c2cc(NC(=O)Nc3ccc4c(c3)OCO4)ccc2O1
not listed: [6] | [7]
inactive: all other assays above

Cc1ccc(S(=O)(=O)Nc2ccc3c(c2)C(=O)N([C@@H](C)CO)C[C@H](C)[C@@H](CN(C)Cc2ccc(C(F)(F)F)cc2)OCCCC[C@@H](C)O3)cc1
not listed: [7]
inactive: all other assays above

C[C@H](CO)N1C[C@H](C)[C@@H](CN(C)Cc2ccc(Oc3ccccc3)cc2)Oc2ccc(NS(=O)(=O)c3ccc(Cl)cc3)cc2CC1=O
not listed: [7]
inactive: all other assays above

C[C@@H]1CCCCO[C@@H](CN(C)Cc2ccccc2)[C@H](C)CN([C@@H](C)CO)C(=O)c2cc(NC(=O)Nc3ccc(C(F)(F)F)cc3)ccc2O1
not listed: [6] | [7]
inactive: all other assays above

C[C@@H]1CN([C@H](C)CO)C(=O)c2c(c3ccccc3n2C)-c2ccccc2CO[C@H]1CN(C)S(=O)(=O)c1ccc(C(F)(F)F)cc1
not listed: [6] | [7]
inactive: all other assays above

Cc1ccc(S(=O)(=O)N(C)C[C@H]2OCCCC[C@H](C)Oc3ccc(NS(=O)(=O)c4ccc(F)cc4)cc3C(=O)N([C@H](C)CO)C[C@@H]2C)cc1
not listed: [7]
inactive: all other assays above

CCCC#Cc1ccc([C@H]2[C@@H](CO)N3CCCCN(S(=O)(=O)Cc4ccccc4)C[C@H]23)cc1
not listed: [7]
inactive: all other assays above

C[C@@H]1CN([C@H](C)CO)C(=O)c2cc(NC(=O)Nc3ccc(C(F)(F)F)cc3)ccc2O[C@@H](C)CCCCO[C@@H]1CN(C)Cc1ccc2c(c1)OCO2
not listed: [7]
inactive: all other assays above

C[C@@H]1CN([C@@H](C)CO)C(=O)Cc2cc(NS(=O)(=O)c3ccc(F)cc3)ccc2O[C@H]1CN(C)Cc1ccc(C(F)(F)F)cc1
not listed: [7]
inactive: all other assays above

C[C@@H]1CN([C@H](C)CO)C(=O)c2cc(NC(=O)Nc3ccc(C(F)(F)F)cc3)ccc2O[C@@H](C)CCCCO[C@H]1CN(C)C(=O)Nc1ccc(C(F)(F)F)cc1
not listed: [6] | [7]
inactive: all other assays above

C[C@@H]1CN([C@@H](C)CO)C(=O)c2cc(NC(=O)Nc3ccc(C(F)(F)F)cc3)ccc2O[C@H]1CN(C)C(=O)Nc1ccc(C(F)(F)F)cc1
not listed: [7]
inactive: all other assays above

COc1ccc(-c2ccc3c(c2)[C@@H]2[C@@H](CCN2C(=O)C2CCCCC2)[C@H](CO)N3C)cc1
not listed: [6] | [7]
inactive: all other assays above

O=C(C1CCCC1)N1CC[C@@H]2[C@H](CO)Nc3ccc(C4=CCCCC4)cc3[C@@H]21
not listed: [7]
inactive: all other assays above

C[C@@H]1CCCCO[C@H](CN(C)Cc2ccc(C(F)(F)F)cc2)[C@H](C)CN([C@H](C)CO)C(=O)c2cc(NC(=O)Cc3ccccc3)ccc2O1
not listed: [7]
inactive: all other assays above

C[C@H](CO)N1C[C@H](C)[C@H](CN(C)S(=O)(=O)c2ccc(Cl)cc2)OCc2ccccc2-c2c(n(C)c3ccccc23)C1=O
not listed: [7]
inactive: all other assays above

C[C@@H]1CN([C@H](C)CO)C(=O)c2cc(NC(=O)CCC(F)(F)F)ccc2O[C@@H](C)CCCCO[C@@H]1CN(C)Cc1ccc(Cl)c(Cl)c1
not listed: [6] | [7]
inactive: all other assays above

COc1ccc(S(=O)(=O)Nc2ccc3c(c2)C(=O)N([C@H](C)CO)C[C@H](C)[C@@H](CN(C)S(=O)(=O)c2ccc(F)cc2)OCCCC[C@H](C)O3)cc1
not listed: [6] | [7]
inactive: all other assays above

O=C1CN(S(=O)(=O)Cc2ccccc2)C[C@@H]2[C@@H](c3ccc(C#CC4CC4)cc3)[C@@H](CO)N12
inactive: [1] | [2] | [3] | [4] | [5] | [6] 19% [at 8 µM]

O=C1CN(S(=O)(=O)Cc2ccccc2)C[C@@H]2[C@@H](c3ccc(C#CCC4CCCC4)cc3)[C@@H](CO)N12
not listed: [6] | [7]
inactive: all other assays above

C[C@H]1CCCCO[C@@H](CN(C)Cc2ccccc2)[C@@H](C)CN([C@@H](C)CO)C(=O)c2cc(NC(=O)Nc3ccc(C(F)(F)F)cc3)ccc2O1
not listed: [7]
inactive: all other assays above

COc1ccccc1S(=O)(=O)N(C)C[C@H]1Oc2cc(C#CCC3CCCC3)ccc2S(=O)(=O)N([C@H](C)CO)C[C@H]1C
not listed: [6] | [7]
inactive: all other assays above

Cc1cccc(S(=O)(=O)N2CCCCN3[C@H](CO)[C@H](c4ccc(C#C[C@H](C)O)cc4)[C@H]3C2)c1
not listed: [7]
inactive: all other assays above

C[C@H](CO)N1C[C@H](C)[C@@H](CN(C)Cc2ccc(-c3ccccc3)cc2)Oc2ccc(NS(=O)(=O)c3ccc(F)cc3)cc2CC1=O
not listed: [7]
inactive: all other assays above

COc1ccc(S(=O)(=O)Nc2ccc3c(c2)C(=O)N([C@H](C)CO)C[C@@H](C)[C@@H](CN(C)Cc2ccc(C(F)(F)F)cc2)OCCCC[C@@H](C)O3)cc1
not listed: [6] | [7]
inactive: all other assays above

COc1ccc2c3c(n(C)c2c1)[C@H](CO)N(C(=O)Nc1ccc(F)cc1)CC31CCN(C(=O)c2ccc3c(c2)OCO3)CC1
not listed: [6] | [7]
inactive: all other assays above

C[C@@H]1CCCCO[C@@H](CN(C)Cc2ccc3c(c2)OCO3)[C@@H](C)CN([C@@H](C)CO)C(=O)c2cc(NC(=O)Nc3ccc(C(F)(F)F)cc3)ccc2O1
not listed: [7]
inactive: all other assays above

Cc1noc(C)c1S(=O)(=O)Nc1ccc2c(c1)C(=O)N([C@H](C)CO)C[C@@H](C)[C@@H](CN(C)Cc1ccc(C(F)(F)F)cc1)OCCCC[C@H](C)O2
not listed: [7]
inactive: all other assays above

C[C@@H]1CN([C@H](C)CO)C(=O)c2cc(NS(=O)(=O)c3ccc(Cl)cc3)ccc2O[C@@H](C)CCCCO[C@H]1CN(C)Cc1ccc2c(c1)OCO2
not listed: [7]
inactive: all other assays above

COc1ccccc1NC(=O)N1CCCCN2[C@@H](CO)[C@@H](c3ccc(C#Cc4ccccc4)cc3)[C@@H]2C1
not listed: [7]
inactive: all other assays above

C[C@H]1CCCCO[C@H](CN(C)Cc2ccc(C(F)(F)F)cc2)[C@@H](C)CN([C@@H](C)CO)C(=O)c2cc(NC(=O)Cc3ccccc3)ccc2O1
not listed: [7]
inactive: all other assays above

C[C@@H]1CN([C@@H](C)CO)C(=O)c2cc(NS(=O)(=O)c3ccc(F)cc3)ccc2O[C@@H](C)CCCCO[C@@H]1CN(C)Cc1ccc(C(F)(F)F)cc1
not listed: [6] | [7]
inactive: all other assays above

C[C@@H]1CN([C@H](C)CO)C(=O)c2cc(NC(=O)Nc3ccc4c(c3)OCO4)ccc2O[C@@H](C)CCCCO[C@H]1CN(C)Cc1ccc(C(F)(F)F)cc1
not listed: [6] | [7]
inactive: all other assays above

C[C@@H]1CCCCO[C@H](CN(C)Cc2ccc(C(F)(F)F)cc2)[C@@H](C)CN([C@@H](C)CO)C(=O)c2cc(NS(=O)(=O)c3ccc(F)cc3)ccc2O1
not listed: [6] | [7]
inactive: all other assays above

O=C(C[C@@H]1CC[C@@H]2[C@H](COC[C@@H](O)CN2C(=O)Nc2ccc(Cl)c(Cl)c2)O1)NCc1ccc(Cl)cc1
not listed: [6] | [7]
inactive: all other assays above

C[C@@H]1CN([C@@H](C)CO)C(=O)c2cc(NC(=O)Nc3ccc(C(F)(F)F)cc3)ccc2O[C@@H](C)CCCCO[C@H]1CN(C)Cc1ccc2c(c1)OCO2
not listed: [7]
inactive: all other assays above

Cc1ccc(S(=O)(=O)Nc2ccc3c(c2)C(=O)N([C@@H](C)CO)C[C@H](C)[C@@H](CN(C)Cc2ccc(C(F)(F)F)cc2)OCCCC[C@H](C)O3)cc1
not listed: [6] | [7]
inactive: all other assays above

O=S(=O)(Nc1cccc2cccnc12)c1ccccc1
not listed: [7]
inactive: all other assays above

COc1cccc(-c2ccc3c(c2)[C@H]2[C@H](CCN2S(=O)(=O)c2ccccc2OC)[C@@H](CO)N3C)c1
not listed: [7]
inactive: all other assays above

C[C@@H]1CCCCO[C@H](CN(C)Cc2ccc(Cl)c(Cl)c2)[C@@H](C)CN([C@@H](C)CO)C(=O)c2cc(NC(=O)Cc3ccccc3)ccc2O1
not listed: [7]
inactive: all other assays above

O=C(Nc1cccc(F)c1)N1CCCCN2[C@@H](CO)[C@@H](c3ccc(C#Cc4ccccc4)cc3)[C@@H]2C1
not listed: [7]
inactive: all other assays above

CCCC#Cc1ccc([C@@H]2[C@H](CO)N3CCCCN(S(=O)(=O)Cc4ccccc4)C[C@@H]23)cc1
inactive: all assays above

C[C@@H]1CN([C@@H](C)CO)S(=O)(=O)c2ccc(C#C[C@@H](C)O)cc2O[C@H]1CN(C)Cc1ccc(-c2ccccc2)cc1
inactive: all assays above

CCc1ccc(/C=C2\SC(=S)N(CCCC(=O)N(CCO)c3ccccc3)C2=O)cc1
not listed: [7]
inactive: all other assays above

C[C@@H]1CN([C@@H](C)CO)C(=O)Cc2cc(NS(=O)(=O)c3cccs3)ccc2O[C@H]1CN(C)Cc1ccc(C(F)(F)F)cc1
inactive: all assays above

Cc1ccccc1S(=O)(=O)N1C[C@@H]2N[C@H](C1)C2c1ccc(-c2cccc(C#N)c2)cc1 (some centres undefined)
not listed: [5] | [7]
inactive: all other assays above

COc1ccc(S(=O)(=O)Nc2ccc3c(c2)C(=O)N([C@H](C)CO)C[C@@H](C)[C@H](CN(C)S(=O)(=O)c2ccc(Cl)cc2)OCCCC[C@H](C)O3)cc1
not listed: [7]
inactive: all other assays above

C[C@@H]1CN([C@@H](C)CO)C(=O)c2cc(NC(=O)Nc3ccc(C(F)(F)F)cc3)ccc2O[C@@H](C)CCCCO[C@H]1CN(C)Cc1ccncc1
not listed: [7]
inactive: all other assays above

C[C@@H]1CN([C@@H](C)CO)C(=O)Cc2cc(NC(=O)Nc3ccc(C(F)(F)F)cc3)ccc2O[C@H]1CN(C)Cc1ccc2c(c1)OCO2
not listed: [7]
inactive: all other assays above

C[C@H]1CCCCO[C@@H](CN(C)Cc2ccc(C(F)(F)F)cc2)[C@@H](C)CN([C@@H](C)CO)C(=O)c2cc(NC(=O)Nc3ccc4c(c3)OCO4)ccc2O1
not listed: [7]
inactive: all other assays above

O=C(C[C@@H]1C[C@H]2c3cc(NS(=O)(=O)c4ccc(F)cc4)ccc3O[C@H]2[C@H](CO)O1)NCc1ccc(Cl)cc1
not listed: [5] | [7]
inactive: all other assays above

O=C(C[C@H]1C[C@@H]2c3cc(NC(=O)Nc4ccc(C(F)(F)F)cc4)ccc3O[C@@H]2[C@@H](CO)O1)NCc1ccc(Cl)cc1
inactive: all assays above

C[C@H]1CCCCO[C@H](CN(C)C(=O)Nc2ccc(C(F)(F)F)cc2)[C@@H](C)CN([C@@H](C)CO)C(=O)c2cc(NC(=O)CCC(F)(F)F)ccc2O1
inactive: all assays above
